Over roughly 39,000 sequences, “fluorescence intensity (a.u.)” has its median near 4,300; the highest 2% begin near 39,000. The sample as a whole holds a higher share of the highest values than the screen did.

The target in the experiment is T1, OsSMF1 (Oryza sativa, UniProt Q6ZLB0 1-436).
T1 sequence: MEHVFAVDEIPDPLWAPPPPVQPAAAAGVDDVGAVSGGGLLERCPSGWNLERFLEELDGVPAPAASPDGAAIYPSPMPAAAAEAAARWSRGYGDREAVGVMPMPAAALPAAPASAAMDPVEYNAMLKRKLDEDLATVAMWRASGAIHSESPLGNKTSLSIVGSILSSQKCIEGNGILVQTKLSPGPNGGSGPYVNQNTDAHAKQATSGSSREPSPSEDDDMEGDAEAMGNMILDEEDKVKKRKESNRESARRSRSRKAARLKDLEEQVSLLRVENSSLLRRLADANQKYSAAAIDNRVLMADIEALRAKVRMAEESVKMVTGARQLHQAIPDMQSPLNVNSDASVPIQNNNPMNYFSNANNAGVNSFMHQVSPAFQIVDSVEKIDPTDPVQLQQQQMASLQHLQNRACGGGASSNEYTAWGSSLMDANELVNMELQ
The experiment in a line: protein-binding microarray (RPBM); PBS, 2% BSA, 51.3 ng/ul salmon testes DNA, 50 uM zinc acetate, 200 nM TF, 25 C, 1 h; high values mean tight binding. As to conditions: protein: recombinant; tags: N-terminal polyhistidine and DsRed monomer fusion (pET32a); chain copies: 2; label: CyDye5-dUTP incorporated in the synthesized complementary strand; 3' TTTTT single-stranded linker to array surface; dsDNA, one strand shown. In outline: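 For the binding signal, per-feature fluorescence intensity was read in arbitrary units on an Axon 4000B scanner. Before scanning, a 2% BSA-blocked custom Agilent array made double-stranded with Cy5-dUTP was washed after 1 h at 25 °C with 200 nM protein and 50 µM zinc acetate. The proteins were Ni–NTA-purified transcription factors with N-terminal polyhistidine and DsRed fusions, expressed in E. coli BL21-CodonPlus.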
On to “CGTCGCCGTCGCCTCGCCTCGTCACGGCCGCCTCCGCCATCGGAGTCACCTAGTGCAG”, for which the binding signal was 7920 fluorescence intensity (a.u.).

As to “CGAGACTGACAAGGCATTCCAGACACTTAAACAAGCACTGCGGAGTCACCTAGTGCAG”, the binding signal is 3350 fluorescence intensity (a.u.). In the case of “ATACCGCGACAATGACATCTGAGTCAATGACTCGTGATAACGGAGTCACCTAGTGCAG”, the binding signal is 4510 fluorescence intensity (a.u.). Next, “ACTAATTGTGGCCATGTTCATCGTGCAGTTCCTTGGATCTCGGAGTCACCTAGTGCAG”: 17300 fluorescence intensity (a.u.); “GGAAATAGTAAATAGCTACTACCAAGCCATAAGCTTACTACGGAGTCACCTAGTGCAG”: 17900 fluorescence intensity (a.u.); “GTGGTGTTACGCTACTCGTGCAGTAGTGCCTCATCATGGGCGGAGTCACCTAGTGCAG”: 3500 fluorescence intensity (a.u.). Next, “TTTCTTAACTCGACACGCAATGTATTGTTATTTACGATTCCGGAGTCACCTAGTGCAG”: 3740 fluorescence intensity (a.u.); “ATCCACGAGGGCAAGCAAGCAAGCAAGCTCCACCTCTCTGCGGAGTCACCTAGTGCAG”: 3220 fluorescence intensity (a.u.); “TCCTGTCCTTCTTTCTCTTCAAGTCCTTCCTCTTCACTCCCGGAGTCACCTAGTGCAG”: 65500 fluorescence intensity (a.u.).

As to “ACATAATTGTATTATGCAGAACCAAAGCAGGCCACGTGAGCGGAGTCACCTAGTGCAG”, the binding signal is 5470 fluorescence intensity (a.u.). On to “TTGTTCCTTTACAGTTTACAGTCATCTCTATTGTAGTATTCGGAGTCACCTAGTGCAG”, for which the binding signal was 4220 fluorescence intensity (a.u.). In the case of “ACATCCGAGAGACTAGGCCGACAAATCACCACCGACACGTCGGAGTCACCTAGTGCAG”, the binding signal was 5890 fluorescence intensity (a.u.). Next, “GGCCCACGCCGGCAGATCAGGTGGGGAGAGAAGCTCCGCCCGGAGTCACCTAGTGCAG”: 14700 fluorescence intensity (a.u.); “AGAAAGCAACATGCTGTCCCGGTGGCACATCCGATTAGTACGGAGTCACCTAGTGCAG”: 3680 fluorescence intensity (a.u.).

With “TACATTATATTCAATTCTAACTTTCGGAAATATTATATAGCGGAGTCACCTAGTGCAG”, the binding signal is 26900 fluorescence intensity (a.u.). The result for “TGGCGCGACTGCTCGGGTCACCATAAATACGGGTAGGTGGCGGAGTCACCTAGTGCAG” reads 3940 fluorescence intensity (a.u.); that for “TGGCCCATCAGAGTCAGAGCCGCCGCCGACTCCAGATTCCCGGAGTCACCTAGTGCAG”, 3220 fluorescence intensity (a.u.).

For the sequence “TACTGTAGCACCACATTGTCAATCATGGCGCAATTATGCTCGGAGTCACCTAGTGCAG”, the binding signal is 12900 fluorescence intensity (a.u.).

Turning to “TACAAGTATAAAACTTTAGATACGTGGGATTAACACGTCACGGAGTCACCTAGTGCAG”, the binding signal was 6470 fluorescence intensity (a.u.). Next, “ACACCCGTCCGTCCCGTCTCGTTCTGCGCCGTCTCGCCGGCGGAGTCACCTAGTGCAG”: 18700 fluorescence intensity (a.u.); “TGATACGATGACGTTTGGGTGGTTGGATATATATCATGATCGGAGTCACCTAGTGCAG”: 5350 fluorescence intensity (a.u.); “AAATAATTTATGAATAAAACTTTTATCTACGTGTTCTTAACGGAGTCACCTAGTGCAG”: 4110 fluorescence intensity (a.u.). Next, “GGCCATGTTGAATGACGCGTTGCTCTCCCTACTCTACGGACGGAGTCACCTAGTGCAG”: 49100 fluorescence intensity (a.u.); “GCGCCGCGGTGGAGGCGAGTGGGCGACACGTGGGAAGTGGCGGAGTCACCTAGTGCAG”: 6610 fluorescence intensity (a.u.). The result for “CTCGGGGTTAAGCAGAGGTTATCGTCCCCGCCGCAGGTTACGGAGTCACCTAGTGCAG” reads 4020 fluorescence intensity (a.u.); that for “CTTCTAGCTGACACCTGTGCGCCGCCGCCTAATTTCAACTCGGAGTCACCTAGTGCAG”, 3930 fluorescence intensity (a.u.).

Take “ACCTGGTAACTGAACACAGGATGGAAACTCTGAATAATGACGGAGTCACCTAGTGCAG”: the binding signal is 3250 fluorescence intensity (a.u.).

Consider “GTAAGGCGTCCATGTGATGTCATTGTTGATGGGCAAGTGCCGGAGTCACCTAGTGCAG”, for which the binding signal was 6430 fluorescence intensity (a.u.). On to “TATAGTGGCAACGCATGCTGACGTTACGGTGTACCGCCGTCGGAGTCACCTAGTGCAG”, for which the binding signal is 5900 fluorescence intensity (a.u.). Next, “TTTGCATACGTGCATGCTTGATGACGTCATGCTGACGTGGCGGAGTCACCTAGTGCAG”: 63100 fluorescence intensity (a.u.); “CTCAAAACCACACCGTTAAATGTTTTACCCTACTCTCGTACGGAGTCACCTAGTGCAG”: 39200 fluorescence intensity (a.u.); “ACAGCAAACAAACGTAACACCTTAACACGTCATGCAGTTTCGGAGTCACCTAGTGCAG”: 15100 fluorescence intensity (a.u.). The result for “CTGCACCTGCTTGATCTCTTCTATGTCACTGTTCCTCTGACGGAGTCACCTAGTGCAG” reads 3220 fluorescence intensity (a.u.). Next, “CGCGGCGCGCACACGCCATGCCGGCATGCCGTGGCATACCCGGAGTCACCTAGTGCAG”: 3990 fluorescence intensity (a.u.); “CTCTGTGCTGAAATGGTTAGGTATGTTTTCTTTCTGCTCTCGGAGTCACCTAGTGCAG”: 40700 fluorescence intensity (a.u.); “CGGCCGTGTTAAGCCTCTTCCAAAGTCAGCTGAGTTGTGCCGGAGTCACCTAGTGCAG”: 5460 fluorescence intensity (a.u.). “GGTTTTAGCTGACGTGGCGCCTACGTGACAGTGTTGACCCCGGAGTCACCTAGTGCAG”: the binding signal was 32700 fluorescence intensity (a.u.). As for “CAATTCATCTATAACTAATTTAATAGTCAATTCATACAATCGGAGTCACCTAGTGCAG”, the binding signal is 44100 fluorescence intensity (a.u.).

Consider “CGGCGTGGCCGCTGCGTCACGGGCGACTGCGCCAGCGTGCCGGAGTCACCTAGTGCAG”, for which the binding signal was 5890 fluorescence intensity (a.u.).

Turning to “TACTTCTTCTAAATGCTATAGCCAGGGAATGCAAACGAGACGGAGTCACCTAGTGCAG”, the binding signal is 42000 fluorescence intensity (a.u.). On to “TACCGTCCCTCAACTTTATGTCGAGTCTATATGACATACCCGGAGTCACCTAGTGCAG”, for which the binding signal is 4220 fluorescence intensity (a.u.). Take “GGATGGACGTGTGGGGCCTCGCCGTCAGCATTTGCTCCTTCGGAGTCACCTAGTGCAG”: the binding signal is 4560 fluorescence intensity (a.u.). Take “ATAGTATAAAAGTAATGTGATGTGGCTTTATGAGAGAAAACGGAGTCACCTAGTGCAG”: the binding signal was 3780 fluorescence intensity (a.u.). The result for “TTGGCCGGTAACGCGTCATGACTCATGAGCTACTGGACTTCGGAGTCACCTAGTGCAG” reads 9990 fluorescence intensity (a.u.).

Values taken from publication PMC7819943, “Rice protein-binding microarrays: a tool to detect cis-acting elements near promoter regions in rice”.
